# Screening results deposited in PubChem BioAssay by National Center for Advancing Translational Sciences (NCATS).
# Sampled rows, rich in hits. Any-hit rate of the full collection: about 21%.
# CHX counter-1: counter-screen for Shiga toxin inhibitors: cycloheximide protein synthesis inhibition | cell reporter, cycloheximide protein synthesis inhibition counterscreen | max response, % | hit rate 12% among 300,000 | AID 2314; in the data active = max response mostly above about 13%, no sharp cut-off; inactive = mostly below about 14%; also: read at 38.3 µM for the half of the compounds with a filed dose; 0% is about no effect
# Pf growth 48h: inhibits P. falciparum growth in the first generation, 48 h; AID 504832; Potency, µM (series often up to 28.7 µM), inactives show at the top dose activity change, negative = inhibition, actives largely listed as inhibitors; hit rate 5.9% among 310,000; P. falciparum luciferase growth in erythrocytes, 48 h; active = well fitted inhibition curve with a large enough effect; inconclusive = small, poorly fitted or top-dose-only effect, or another doubt; inactive = no such curve, though single readings can be large or run the other way; also: potency is read from the fitted curve at half-maximal effect; % is scaled to controls: 0 for no effect and ±100 for the full control effect
#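 In quantitative HTS format, infected erythrocytes bearing luciferase-reporter parasites were treated for a single generation at 37 C. Luminescence after adding detection reagent served as the growth measure.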
# NS1 inh: blocks influenza NS1 protein function; hit rate 0.4% among 270,000; Potency, µM (top dose mostly 46.1 µM), for inactives: at the highest dose activity, positive = more growth; also: potency is read from the fitted curve at half-maximal effect; actives are rising curves; nearly all actives have a fitted effect of over 50% in size
#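 Read-out: OD600 growth recovery of NS1-expressing budding yeast. Cells grown overnight at 30C in -URA glucose medium, washed, resuspended and diluted 1:100 in 2% galactose assay medium, pH 6.0. Same strain lacking NS1 served as positive control.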
# Shiga inhibitor: Shiga toxin inhibition. hit rate 9.2% among 290,000. AID 2315. Vero cells, Shiga toxin protein synthesis inhibition reporter. inhibition, % at 38.7 µM; in the data active = inhibition mostly above about 28%, no sharp cut-off; inactive = mostly below about 43%; also: 0% is about no effect
# Pf growth 96h: P. falciparum growth inhibition at 96 hours; P. falciparum luciferase reporter growth, 96 h; Potency, µM (doses to about 28.7 µM), inactives show at the top dose activity change, negative = inhibition, actives largely listed as inhibitors; hit rate 6.9% among 320,000; AID 504834; active = well fitted inhibition curve with a large enough effect; inconclusive = small, poorly fitted or top-dose-only effect, or another doubt; inactive = no such curve, though single readings can be large or run the other way; also: potency is read from the fitted curve at half-maximal effect; % is scaled to controls: 0 for no effect and ±100 for the full control effect
#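 Luminescence readout: decreased luciferase signal marks inhibited growth of reporter-expressing P. falciparum in infected red cells (2% hematocrit, 0.05% parasitemia final), exposed to compound two generations (96 h, 37 C, 5% CO2).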
# SARS PLP yeast: SARS-CoV PLP inhibition in yeast. S. cerevisiae expressing SARS-CoV PLpro, growth rescue. Potency, µM (highest dose often 32.9 µM), inactives show at the top dose activity, positive = growth rescue, actives largely listed as activators. hit rate 0.19% among 330,000. AID 485353; also: potency is read from the fitted curve at half-maximal effect; 0% is about no effect; nearly all actives have a fitted effect of over 55% in size
# CHX counter-2: counter-screen for Shiga toxin inhibitors: cycloheximide protein synthesis block; hit rate 3% among 510; Cycloheximide counterscreen, protein synthesis reporter, Shiga toxin assay; shares compounds with Shiga inhibitor; Potency, µM (series often up to 38.3 µM), for inactives: top-dose activity (activation), most hits filed as activators; also: potency is read from the fitted curve at half-maximal effect; 0% is about no effect
# Starred values were filed as active, the others as inactive; i = inactive; ? = inconclusive; . = no result shown. Unless noted, calls follow the shape of the full dose curve.
SMILES,CHX counter-1,Pf growth 48h,NS1 inh,Shiga inhibitor,Pf growth 96h,SARS PLP yeast,CHX counter-2
COc1ccc(CNC(=O)CN(C(=O)c2csnn2)c2ccc3c(c2)OCCO3)cc1,9,13%,15%,43*,41%,5%,4%
CCOc1ccc(N(CC(=O)NCc2ccc3c(c2)OCO3)C(=O)c2csnn2)cc1,4,-10%,1%,37*,-10%,-9%,1%
CN(C)S(=O)(=O)c1ccc(C(=O)Nc2ccc(CN3CCCC3)cc2)cc1,7,?,?,51*,.,3%,1%
COC(=O)Cc1c(C)c2ccc(O)c(CNCc3ccc(OC)c(OC)c3)c2oc1=O,6,?,7%,1,-11%,1%,.
Cn1c(/C=C/c2ccc(Cl)cc2)c([N+](=O)[O-])c(=O)n(C)c1=O,1,?,-41%,-11,3%,-3%,.
O=C(Nc1ccc(S(=O)(=O)N2CCCC2)cc1)c1ccc([N+](=O)[O-])cc1,2,?,6%,-3,?,10%,.
Cc1ccc(N2CCN(C(=O)c3ccccc3NC(=O)c3ccccc3C(=O)O)CC2)cc1,3,34%,24%,39*,13%,19%,-1%
CNC(=O)c1cccn(Cc2ccc(C(F)(F)F)cc2)c1=O,6,0%,.,26*,11%,-3%,-3%
COCCNC(=O)CSc1ccc(-c2nc3ccccc3[nH]2)cn1,10,35%,?,5,?,-2%,.
COC(=O)c1c(NS(C)(=O)=O)sc2c1CCCC2,-2,20%,-40%,28*,.,-4%,0%
COc1cc2nc(NCC3CCCO3)n3nc(-c4cccnc4)nc3c2cc1OC (stereo not drawn),-1,.,-37%,-11,?,8%,.
NC(=O)NCCN1CCN(c2ncc(C(F)(F)F)cc2Cl)CC1,3,39%,.,20,11%,0%,.
CCC(=O)Nc1nnc(S(=O)(=O)N2c3ccccc3CC2C)s1 (stereo not drawn),-1,21%,-6%,-6,45%,1%,.
CCc1ccc(C(=O)c2oc3nc(C)cc(C)c3c2N)cc1,16,?,-5%,51*,-22%,-1%,?
CCOC(=O)Cc1csc(NC(=O)CSc2ncnc3c2cnn3-c2ccc(OC)cc2)n1,19,9.3µM*,-8%,81*,?,2%,?
COc1ccc(C(C)NC(=O)C2CCCC2)cc1OC (stereo not drawn),-2,?,15%,-7,-12%,-5%,.
Nc1cccc(C#Cc2ccc3c(c2)C(=O)/C(=C/c2ccsc2)O3)c1,.,.,.,.,.,-1%,.
COc1ccc(/C(C)=N/NC(=O)CNC(=O)/C=C\c2ccco2)cc1,-1,21%,.,-15,?,-1%,.
Cc1cc(C)nc(SCC(=O)Nc2cc(C)on2)n1,10,16%,?,119*,-14%,4%,-1%
Cc1ccc2c(CN3CCCCC3C)cc(=O)oc2c1C (stereo not drawn),5,?,-4%,40*,?,1%,-1%
COc1ccc(C(=O)CSc2n[nH]c(=O)n2Cc2ccco2)cc1,32*,?,-4%,44*,64%,-1%,.
COc1ccccc1CN(Cc1cccnc1)S(=O)(=O)c1ccc(-n2cnnn2)c(OC)c1,1,?,-12%,47*,8.3µM*,19%,-2%
CC(OC(=O)c1ccco1)C(=O)Nc1ncc(Cl)cc1Cl (stereo not drawn),.,17%,.,.,1%,1%,.
CC(=O)Nc1ccc(NC(=O)C(C)OC(=O)CCCN2C(=O)c3cccc4cccc(c34)C2=O)cc1 (stereo not drawn),.,25%,.,.,9%,1%,.
O=C(Nc1cc(Cl)ccc1Oc1ccccc1)c1cnccn1,-3,.,-6%,-8,?,1%,.
Cc1nc(CN(C)C(=O)c2cc(COc3ccc4ncccc4c3)on2)cs1,11,-18%,-3%,19,-23%,-1%,.
C=CCn1c(-c2ccc(OC)c(OC)c2)cs/c1=N\c1ccccn1,8,?,-54%,29*,2%,?,5%
